# In PubChem BioAssay (EPA / NIEHS):
# Records with an inconclusive call do not appear. Activity calls are given as the source filed them. Rule for the calls: active = hit-call score of the fitted dose curve at least 0.9, where 1 is the maximum; inconclusive = response in the unintended direction; inactive = score below 0.9.
# What was measured:
# [1] = tested on: rat Monoamine Oxidase, MAO-A, Peripheral (MAOAP), gene 29253; experiment: NVS_ENZ_rMAOAP: NovaScreen (NVS) Enzymatic Assay for rat Monoamine Oxidase, MAO-A, Peripheral (MAOAP) (AID 2283237)
# Procedure, shortened: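 Rat liver mitochondrial membranes served as the MAO-A source, with enzyme activity measured by radiometric scintillation counting 1.17 hours after dosing. Loss of signal was fitted against DMSO; primary screen used 25 uM in duplicate, follow-up used concentration series.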
# [2] = tested on: rat Monoamine Oxidase, MAO-A, Central (MAOAC), gene 29253; experiment: NVS_ENZ_rMAOAC: NovaScreen (NVS) Enzymatic Assay for rat Monoamine Oxidase, MAO-A, Central (MAOAC) (AID 2283243);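 note: potency refers to inhibition seen as signal drop below DMSO baseline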
# Procedure, shortened: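 Steps: rat brain protein extract dosed with test chemical (25 uM, duplicate, primary); incubated 1.5 h; radiolabelled product separated from substrate and counted. Signal loss versus DMSO scored as inhibition.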
# [3] = biological target: rat Constitutive Nitric Oxide Synthase (CNOS), Nos1 (gene 24598) (UniProt P29476); experiment: NVS_ENZ_rCNOS: NovaScreen (NVS) Enzymatic Assay for rat Constitutive Nitric Oxide Synthase (CNOS) (AID 2283236)
# rat Constitutive Nitric Oxide Synthase (CNOS), Nos1 (gene 24598), sequence (P29476 whole entry, looked up): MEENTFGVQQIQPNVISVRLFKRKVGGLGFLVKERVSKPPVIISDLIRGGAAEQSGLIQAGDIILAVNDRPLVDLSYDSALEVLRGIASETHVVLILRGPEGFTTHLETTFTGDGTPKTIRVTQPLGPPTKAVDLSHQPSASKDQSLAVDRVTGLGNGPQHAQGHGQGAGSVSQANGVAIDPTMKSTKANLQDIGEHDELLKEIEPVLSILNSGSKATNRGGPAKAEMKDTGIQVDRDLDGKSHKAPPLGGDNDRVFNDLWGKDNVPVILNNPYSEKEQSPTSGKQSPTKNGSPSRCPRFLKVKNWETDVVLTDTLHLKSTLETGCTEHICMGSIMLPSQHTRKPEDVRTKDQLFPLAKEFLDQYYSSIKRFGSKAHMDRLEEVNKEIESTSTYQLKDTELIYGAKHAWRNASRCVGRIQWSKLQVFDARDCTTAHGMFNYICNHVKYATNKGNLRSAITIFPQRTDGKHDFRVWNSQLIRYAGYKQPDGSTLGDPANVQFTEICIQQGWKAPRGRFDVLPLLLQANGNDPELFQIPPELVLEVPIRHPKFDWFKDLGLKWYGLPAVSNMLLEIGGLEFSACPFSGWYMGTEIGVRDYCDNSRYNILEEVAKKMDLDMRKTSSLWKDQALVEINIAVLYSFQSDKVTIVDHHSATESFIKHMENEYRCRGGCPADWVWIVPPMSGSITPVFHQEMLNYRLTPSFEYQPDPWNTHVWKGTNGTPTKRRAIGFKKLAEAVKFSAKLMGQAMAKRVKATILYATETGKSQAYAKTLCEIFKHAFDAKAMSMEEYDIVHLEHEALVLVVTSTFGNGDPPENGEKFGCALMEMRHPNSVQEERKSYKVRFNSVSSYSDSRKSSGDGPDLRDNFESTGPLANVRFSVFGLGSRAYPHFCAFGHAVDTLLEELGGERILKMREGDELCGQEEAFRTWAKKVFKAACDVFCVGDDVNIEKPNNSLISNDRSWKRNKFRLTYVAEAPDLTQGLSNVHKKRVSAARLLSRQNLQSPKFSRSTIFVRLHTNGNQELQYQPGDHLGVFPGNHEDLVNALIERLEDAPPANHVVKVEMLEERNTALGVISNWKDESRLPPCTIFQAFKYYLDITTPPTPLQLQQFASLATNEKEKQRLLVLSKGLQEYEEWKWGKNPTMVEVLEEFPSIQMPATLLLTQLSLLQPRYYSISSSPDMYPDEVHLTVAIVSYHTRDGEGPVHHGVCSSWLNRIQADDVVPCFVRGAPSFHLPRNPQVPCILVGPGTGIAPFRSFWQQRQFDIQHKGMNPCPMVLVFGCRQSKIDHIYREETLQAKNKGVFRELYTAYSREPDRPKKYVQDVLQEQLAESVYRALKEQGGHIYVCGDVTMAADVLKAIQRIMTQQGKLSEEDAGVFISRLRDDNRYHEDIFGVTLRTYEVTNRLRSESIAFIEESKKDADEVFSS
# Procedure, shortened: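 Enzyme activity in rat brain membrane preparation, read 1 h after dosing by filter-based radiometric scintillation counting. Primary screen in duplicate at 25 uM; actives (e.g., ≥30% inhibition) then run in concentration-response up to 50 uM.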
# [4] = biological target: bovine Dopamine Receptor (DR), Non-selective Binding, DRD1 (gene 281125) (UniProt Q95136); experiment: NVS_GPCR_bDR_NonSelective: NovaScreen (NVS) G Protein-Coupled Receptor Assay for bovine Dopamine Receptor (DR), Non-selective Binding (AID 2283241)
# bovine Dopamine Receptor (DR), Non-selective Binding, DRD1 (gene 281125), sequence (Q95136 whole entry, looked up): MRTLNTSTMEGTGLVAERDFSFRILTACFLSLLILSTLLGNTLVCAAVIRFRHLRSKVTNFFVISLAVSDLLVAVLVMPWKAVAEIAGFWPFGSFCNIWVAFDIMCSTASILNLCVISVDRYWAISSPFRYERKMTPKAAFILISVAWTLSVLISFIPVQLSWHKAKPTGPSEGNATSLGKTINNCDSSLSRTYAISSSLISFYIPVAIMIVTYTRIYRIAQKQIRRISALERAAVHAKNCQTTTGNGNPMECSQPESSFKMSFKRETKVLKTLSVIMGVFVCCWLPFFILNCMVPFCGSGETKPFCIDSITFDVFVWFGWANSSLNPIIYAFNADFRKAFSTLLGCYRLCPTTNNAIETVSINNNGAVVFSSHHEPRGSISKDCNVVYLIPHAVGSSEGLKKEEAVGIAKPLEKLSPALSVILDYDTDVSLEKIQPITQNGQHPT
# Procedure, shortened: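 Bovine striatal membranes; radioligand displacement read by filtration and scintillation counting 1 h after dosing, loss of signal vs DMSO. Screened in duplicate at 25 uM, then concentration-response for hits.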
# [5] = tested on: guinea pig Muscarinic, Peripheral (Mperiperal) Receptor, Non-selective Binding, gene 100379235; experiment: NVS_GPCR_gMPeripheral_NonSelective: NovaScreen (NVS) G Protein-Coupled Receptor Assay for guinea pig Muscarinic, Peripheral (Mperiperal) Receptor, Non-selective Binding (AID 2283250)
# Procedure, shortened: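 Guinea pig bladder membranes, radioligand binding read 1 h after dosing by filter scintillation counting; loss of signal vs DMSO. Primary duplicate screen at 25 uM, then concentration-response up to 50 uM.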
# [6] = biological target: rat Monoamine Oxidase, MAO-B, Central (MAOBC), Maob (gene 25750) (UniProt P19643); experiment: NVS_ENZ_rMAOBC: NovaScreen (NVS) Enzymatic Assay for rat Monoamine Oxidase, MAO-B, Central (MAOBC) (AID 2283238)
# rat Monoamine Oxidase, MAO-B, Central (MAOBC), Maob (gene 25750), sequence (P19643 whole entry, looked up): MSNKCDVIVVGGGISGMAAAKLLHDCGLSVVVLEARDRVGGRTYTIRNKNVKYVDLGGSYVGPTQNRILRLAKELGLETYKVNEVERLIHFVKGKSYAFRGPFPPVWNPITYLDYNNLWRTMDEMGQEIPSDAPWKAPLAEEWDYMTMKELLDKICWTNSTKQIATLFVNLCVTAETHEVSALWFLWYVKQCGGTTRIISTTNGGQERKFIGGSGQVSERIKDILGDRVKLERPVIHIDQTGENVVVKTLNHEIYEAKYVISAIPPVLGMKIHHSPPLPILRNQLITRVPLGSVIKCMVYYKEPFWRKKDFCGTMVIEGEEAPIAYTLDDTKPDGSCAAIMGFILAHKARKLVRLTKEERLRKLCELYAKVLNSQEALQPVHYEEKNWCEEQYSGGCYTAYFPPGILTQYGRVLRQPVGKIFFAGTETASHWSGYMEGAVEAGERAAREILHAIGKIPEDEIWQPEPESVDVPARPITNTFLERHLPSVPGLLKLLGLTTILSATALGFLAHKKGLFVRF
# Procedure, shortened: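 MAO-B activity in rat brain tissue preparation, cell-free, measured radiometrically by scintillation counting 1.17 h after dosing. Screened in duplicate at 25 uM; actives then in concentration-response up to 50 uM. Loss of signal versus DMSO scored.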
# [7] = tested on: guinea pig Leukotriene B4 Receptor (LTB4), gene 100379538; experiment: NVS_GPCR_gLTB4: NovaScreen (NVS) G Protein-Coupled Receptor Assay for guinea pig Leukotriene B4 Receptor (LTB4) (AID 2283247)
# Procedure, shortened: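 Radioligand displacement on guinea pig spleen membranes, filter-based scintillation counting 2 h after dosing. Primary duplicate single point at 25 uM; hits over threshold (e.g. 30% inhibition) run in concentration-response up to 50 uM, DMSO baseline.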
# [8] = biological target: rat Monoamine Oxidase, MAO-B, Peripheral (MAOBP), Maob (gene 25750) (UniProt P19643); experiment: NVS_ENZ_rMAOBP: NovaScreen (NVS) Enzymatic Assay for rat Monoamine Oxidase, MAO-B, Peripheral (MAOBP) (AID 2283242)
# rat Monoamine Oxidase, MAO-B, Peripheral (MAOBP), Maob (gene 25750), sequence (P19643 whole entry, looked up): as above
# [9] = NVS_GPCR_bNPY_NonSelective: NovaScreen (NVS) G Protein-Coupled Receptor Assay for bovine Neuropeptide Y (NPY) Receptor, Non-selective Binding (AID 2283245)
# Procedure, shortened: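 Bovine hippocampal membranes incubated 1 hour with radioligand and test chemical. Bound ligand measured by filter-based scintillation counting. Single-concentration screen at 25 uM in duplicate, then concentration-response up to 50 uM.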
smiles,measurement,setting,value
COc1cc(OC)nc(NC(=O)NS(=O)(=O)c2ncccc2OCC(F)(F)F)n1,outcome,[1],inactive
Nc1c(Cl)c(F)nc(OCC(=O)O)c1Cl,AC50,[2],46800 nM (active)
CC(C)NC(=O)N1CC(=O)N(c2cc(Cl)cc(Cl)c2)C1=O,AC50,[3],25000 nM (active)
same,outcome,[4],inactive
CCOc1nc(F)cc2nc(S(=O)(=O)Nc3c(Cl)cccc3Cl)nn12,outcome,[5],inactive
N#Cc1c(Cl)cccc1Cl,AC50,[6],25000 nM (active)
same,outcome,[2],inactive
CCN(CC)c1nc(C)cc(OP(=S)(OC)OC)n1,outcome,[3],inactive
same,outcome,[7],inactive
COc1ccc(-c2ccccc2)cc1NNC(=O)OC(C)C,outcome,[3],inactive
same,AC50,[1],310 nM (active)
same,AC50,[6],45.2 nM (active)
same,AC50,[8],139 nM (active)
same,AC50,[2],599 nM (active)
CCOP(=S)(OCC)Oc1nc(Cl)n(C(C)C)n1,outcome,[9],inactive
COP(=S)(OC)Oc1ccc([N+](=O)[O-])c(C)c1,outcome,[2],inactive
CCCCC(C#N)(Cn1cncn1)c1ccc(Cl)cc1 (configuration not stated),outcome,[1],inactive
